Most compounds without a hit are left out; they make up all but 14% or so of the library.
Pf growth 96h = P. falciparum growth inhibition at 96 hour, primary screen for plastid delayed-death inhibitors | P. falciparum luciferase reporter growth, 96 h | Potency, µM (series often up to 28.7 µM), for the others: top-dose activity change, negative = inhibition, usual class: inhibitors | 6.9% of 320,000 active | AID 504834; further: potency means the concentration at half of the fitted maximal effect
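Two-generation exposure (96 h) targets delayed-death phenotype. Reporter parasites carrying integrated firefly luciferase, in red cells at 2% hematocrit and 0.05% parasitemia final, kept at 37 C, 5% CO2; luminescence loss indicates inhibition.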
Sm TGR inh = inhibitors of Schistosoma mansoni thioredoxin glutathione reductase | Q962Y6 | purified TGR, DTNB reduction, TNB absorbance 405 nm | Potency, µM (titrated, usually from 114 µM), for the others: top-dose activity change, negative = inhibition, most hits filed as inhibitors | 3% of 360,000 active | AID 485364; further: potency means the concentration at half of the fitted maximal effect; nearly all actives have a fitted effect of over 60% in size
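Kinetic colorimetric format: TGR-catalysed, NADPH-driven DTNB reduction monitored via TNB absorbance. Enzyme dispensed at 20 nM; compound exposure 15 min at room temperature before reaction start.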
Pf growth 48h = inhibits P. falciparum growth in the first generation, 48 h; P. falciparum luciferase growth in erythrocytes, 48 h; Potency, µM (highest dose often 28.7 µM), for the others: top-dose activity change, negative = inhibition, hits mostly inhibitors; 5.9% of 310,000 active; further: potency means the concentration at half of the fitted maximal effect
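Luminescence readout; reporter = integrated firefly luciferase in P. falciparum. RBC culture at 2% hematocrit, 0.1% parasitemia final, 37 C/5% CO2; decreased signal taken as growth inhibition.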
HCMV antiviral = blocks human cytomegalovirus replication; HFF cells, HCMV-luciferase reporter, 72 h; stronger effect = lower value; activity change, negative = inhibition, % at 57.5 µM; 4.5% of 410,000 active; AID 1259415; in the data active means activity change below about -60%; inconclusive means no clear call, values can overlap the other calls; inactive means above about -39%
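Human foreskin fibroblasts infected with luciferase-reporter HCMV at MOI 1 PFU/cell, compounds at two doses. Luciferase measured 72 h post infection; normalized to buffer-only basal and Salinomycin (10uM) controls.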
FBPA Giardia inh = Giardia lamblia aldolase inhibition; A8B2U2; purified Giardia FBPA; Potency, µM (titrated, usually from 59.6 µM), for the others: at the top dose activity, negative = inhibition, actives largely listed as inhibitors; 0.71% of 290,000 active; further: potency means the concentration at half of the fitted maximal effect; nearly all actives have a fitted effect of over 55% in size
Target sequence (A8B2U2 whole entry, looked up): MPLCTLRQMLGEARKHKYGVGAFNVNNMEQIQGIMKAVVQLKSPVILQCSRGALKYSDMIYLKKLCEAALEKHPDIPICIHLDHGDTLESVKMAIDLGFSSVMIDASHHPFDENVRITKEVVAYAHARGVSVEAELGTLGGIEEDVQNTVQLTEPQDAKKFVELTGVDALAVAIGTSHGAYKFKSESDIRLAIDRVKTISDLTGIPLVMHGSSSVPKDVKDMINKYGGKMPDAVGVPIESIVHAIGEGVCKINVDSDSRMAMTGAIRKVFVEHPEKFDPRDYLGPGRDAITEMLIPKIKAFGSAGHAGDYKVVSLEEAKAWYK
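Giardia FBPA (40 nM reagent) was preincubated 10 min at RT with compound (up to 57.5 uM final), then substrate plus GAPDH/TPI/NAD/arsenate coupling system with diaphorase/resazurin was added; resorufin fluorescence (525/598 nm) was read after 20 min.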
Starred values were filed as active, the others as inactive; ? = inconclusive; / = no result given; + = active, no number; [ ] = another dose, or the depositor's remark. Unless noted, the call rests on the fitted dose curve; in most records, active means well fitted curve in the direction sought with a large enough effect; inconclusive means small, poorly fitted or top-dose-only effect, or another doubt; inactive means no such curve, though single readings can be large; an effect the other way counts as inactive or inconclusive. On the % scale 0 is the no-effect control and ±100 the full control effect.

SMILES	Pf growth 96h	Sm TGR inh	Pf growth 48h	HCMV antiviral	FBPA Giardia inh
OCCN1CCN(c2ncnc3c2sc2nc(N4CCOCC4)c4c(c23)CCC4)CC1	-10%	-7%	13µM*	3	1%
CC1C(=O)NN=C1c1ccc([N+](=O)[O-])cc1 (centres undefined)	/	/	/	22	/
COC(=O)C1=C(c2ccc(F)cc2OCc2ccccc2)C[C@@H]2CC[C@H]1N2C(=O)N1CCC(O)(c2ccc(Cl)cc2)CC1	/	/	/	-17	/
O=C(CCCCCn1c(=O)[nH]c2ccsc2c1=O)NCc1ccc2c(c1)OCO2	?	-19%	?	55	2%
CCOC(=O)C1=CN(CC)S(=O)(=O)NC1c1ccccc1 (centres undefined)	/	/	/	-82*	/
COc1ccc2[nH]c3c(c2c1)CCNC3=O	/	/	/	-25	0%
CCOC(=O)N1CCN(C(=O)CSc2ccc(-c3cccc(OC)c3)nn2)CC1	-29%	0%	-30%	78	1%
CC[n+]1c(SC)ccc2cc(OC)ccc21	-2%	-8%	0.74µM*	-8	1%
Cc1cc(C2=NNC(=NC3CCCCC3)SC2)c(C)n1-c1c(C)n(C)n(-c2ccccc2)c1=O	13µM*	-1%	6.6µM*	-22	-6%
Nc1ccccc1N1CCN(C(=O)c2ccccc2)CC1	33%	-10%	-9%	-21	-19%
Cc1ccc2[nH]c3c(c2c1)CN(C(=O)CN1CCCc2ccccc21)CC3	4.7µM*	32µM*	4.1µM*	9	2%
N#Cc1cc2c([nH]c1=S)CCCC2	4%	0%	3%	-37	-8%
CC1CCC(C(C)C)C(OC(=O)C[n+]2cc(-c3ccc(Cl)cc3)n3c2CCC3)C1 (centres undefined)	?	0%	?	?	0%
CCOCc1nnc(NC(=O)c2cc(OC)c(OC)cc2[N+](=O)[O-])s1	195%	1%	8%	1	-7%
COc1ccc(S(=O)(=O)Nc2ccc(C)cc2)cc1N(C)S(=O)(=O)c1ccc(Cl)cc1	-12%	34%	2.9µM*	-99*	16%
c1ccc(-c2cc(-c3ccc(N4CCOCC4)cc3)nc3ccccc23)cc1	13µM*	-1%	?	13	-5%
COc1ccccc1N1C(=O)c2cccc3c(Cl)ccc(c23)C1=O	20%	-11%	-19%	-82*	-1%
COc1ccc(N2CCN(C(CNC(=O)c3cccc(Cl)c3)c3cccnc3)CC2)cc1 (centres undefined)	1.9µM*	0%	?	-31	5%
COc1ccc(NC(=O)C(=O)NCCC2CCCCN2S(=O)(=O)c2ccccc2)cc1 (centres undefined)	?	-8%	-30%	-4	/
CC(=O)Oc1cccc(N2C(=O)c3ccc(C(=O)O)cc3C2=O)c1	?	0%	17%	?	15%
COCCCN1CC(=O)N2C(c3ccc(C)cc3)c3[nH]c4ccccc4c3C[C@H]2C1=O (some centres undefined)	?	-7%	?	27	2%
O=C(CNc1ccc(Br)cc1)NNC1=NCCC1	32%	0%	-8%	17	0%
CCc1ccccc1NC(=O)N1CCN(Cc2nc3ccc(C)cc3o2)CC1	/	-1%	/	-4	/
Cn1c(=O)c2c(nc(SCCN3CCCCC3)n2Cc2ccccc2)n(C)c1=O	2.3µM*	-30%	?	72	5%
O=C(Cn1cnc2c(nnn2Cc2ccc(F)cc2)c1=O)NCc1ccccc1	-26%	3%	9.3µM*	-10	0%
SMILES	Pf growth 96h	Sm TGR inh	Pf growth 48h	HCMV antiviral	FBPA Giardia inh
COc1ccc2[nH]c(C)c(CCNCc3cn(C)c4ccccc34)c2c1	5.2µM*	?	8.3µM*	-10	/
O=c1cc(-c2ccccc2O)oc2c1ccc1ccccc12	/	/	/	/	4%
Cc1ccc(S(=O)(=O)Cc2ccccc2Cl)cc1	?	-8%	-5%	-25	-11%
CCOC(=O)c1c(NC(=O)CN2CCCCC2)sc(CN(C)C)c1-c1ccccc1	8%	7%	1%	-26	1%
COc1cccc(OC)c1C(=O)NC(=O)Nc1c(F)cc(F)cc1F	?	12%	?	-5	3%
CCc1cc2c(=O)c(-c3cnn(-c4ccccc4)c3)c(C)oc2c(CN2CCCCC2)c1O	47%	6%	15µM*	-34	2%
COc1ccc(-c2cn[nH]c2-c2ccc(OCC(=O)NN)cc2O)cc1OC	?	3%	?	55	11%
O=C(CCS(=O)(=O)c1cc2c(cc1Cl)NC(=O)CO2)NCc1ccc(Cl)cc1	/	-2%	/	-1	/
NC(=O)CC(NC(=O)c1ccccc1)c1ccc(NC2CCCCC2)c([N+](=O)[O-])c1 (centres undefined)	?	8%	-8%	-27	1%
COc1cc(-c2[nH]ncc2CN2CCN(c3cccc(C)n3)CC2)cc(OC)c1OC	4.1µM*	-10%	9.3µM*	10	-3%
COc1ccc(/C=N/n2cnnc2)cc1COc1ccccn1	2.1µM*	-7%	-3%	3	-6%
CC(=O)CCN1CCSCCS1(=O)=O	/	/	/	4	/
O=C(Cn1ncc2c3ccccc3n(Cc3ccccc3)c2c1=O)NCCc1ccc(Cl)cc1	/	-1%	/	-69*	/
CCOC(=O)c1c(CSCc2ccccc2)oc2ccc(O)c(CN(C)C)c12	5.9µM*	-16%	5.9µM*	0	?
COc1ccccc1NC(=O)COC(=O)c1cc2ccccc2cc1O	21%	2%	?	0	/
COc1ccc(-c2cc(C)no2)cc1S(=O)(=O)N1CCOc2ccccc21	5%	-17%	?	19	-13%
Cc1cccc(N=Nc2c(C)c(C#N)c(O)[nH]c2=O)c1	52%	10%	25%	?	-6%
CCOC(=O)C1=C(N)n2c(s/c(=C\c3ccco3)c2=O)=C(C(=O)OC(C)C)C1c1ccco1 (centres undefined)	?	1%	2.9µM*	-20	0%
COc1ccc(C2C(C#N)=C(N)N(N(C)C)C3=C2C(=O)CCC3)cc1 (centres undefined)	2.3µM*	0%	-1%	?	-16%
CCCCCCCNC(=O)C1(CC2CC(c3cccc(Br)c3)=NO2)CCN(C(=O)OC(C)(C)C)CC1 (centres undefined)	4.7µM*	-4%	?	2	-1%
CN1CCN(c2ccc([N+](=O)[O-])c3no[n+]([O-])c23)CC1	?	45µM*	?	-98*	?

High-throughput results (PubChem BioAssay)
